Compounds with a hit are over-represented: about 1.3% of the library has one in this group of screens.
PKM2 activator: PKM2 (human) enzyme activation | P14618 | 260,000 tested, 0.34% active | Potency, µM (doses to about 57.5 µM), without a hit: at the highest dose activation, actives largely listed as activators | purified PKM2, Kinase-Glo ATP luminescence, activation; response scale: 0% is enzyme alone, no compound; further: potency means the concentration at half of the fitted maximal effect; on the % scale 0 is the no-effect control and ±100 the full control effect; nearly all actives have a fitted effect of over 55% in size
Target sequence (P14618 whole entry, looked up): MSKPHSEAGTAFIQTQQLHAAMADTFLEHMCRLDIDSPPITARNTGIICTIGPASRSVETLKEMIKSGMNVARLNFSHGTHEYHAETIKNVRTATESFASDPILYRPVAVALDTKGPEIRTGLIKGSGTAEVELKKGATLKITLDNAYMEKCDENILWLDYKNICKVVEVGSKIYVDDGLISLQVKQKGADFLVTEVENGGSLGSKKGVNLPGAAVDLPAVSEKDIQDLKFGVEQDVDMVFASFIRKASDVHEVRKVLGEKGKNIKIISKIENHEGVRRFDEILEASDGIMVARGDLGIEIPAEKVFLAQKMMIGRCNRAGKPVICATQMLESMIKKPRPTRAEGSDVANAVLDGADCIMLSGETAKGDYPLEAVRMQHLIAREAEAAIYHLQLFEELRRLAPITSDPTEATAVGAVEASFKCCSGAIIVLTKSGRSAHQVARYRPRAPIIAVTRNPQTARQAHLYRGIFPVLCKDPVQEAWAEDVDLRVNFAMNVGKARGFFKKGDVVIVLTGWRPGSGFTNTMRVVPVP
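Purified hPK-M2 (>95% pure) converted ADP (0.1 mM final) to ATP with 0.5 mM PEP in 50 mM imidazole pH7.2, KCl, MgCl2, Tween 20, BSA; 1 h at room temperature. ATP detected by Kinase-Glo luminescence.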
IL2 activator: IL-2 activation | IL-2 activation reporter assay, cell-based qHTS; stimulated with anti-CD3/CD4/CD28 beads; in transgenic mouse T cells | activation, % (series mostly up to about 46 µM) | 360,000 tested, 0.065% active | AID 652025; in the data active means activation above about 50%; inconclusive means mostly about 30% to 49%; further: 0% is about no effect
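EGFP and DsRed fluorescence is measured by plate cytometry in unstimulated transgenic mouse T cells exposed to compound for 60 minutes, then stimulated 18 hours at 37 degrees C with anti-CD3/anti-CD4 beads plus anti-CD28.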
BRCA1 expr act: activators of BRCA1 expression; MCF7-BRCA1-FFLuc reporter, luminescence, 48 h; response scale: scaled: vehicle 0%, 10 µM genistein 100%; Potency, µM (titrated, usually from 46.1 µM), for the others: at the highest dose activation, actives largely listed as activators; 380,000 tested, 1.1% active; AID 624202; further: potency means the concentration at half of the fitted maximal effect; nearly all actives have a fitted effect of over 80% in size
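48 h compound treatment of MCF7-BRCA1-FFLuc cells (phenol-red free MEM, 37 °C), then 15 min with luciferase substrate and luminescence imaging.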
Anesthetic bind: candidate novel general anesthetic via apoferritin binding; apoferritin/1-aminoanthracene competitive binding, fluorescence; Potency, µM (top dose mostly 77.5 µM), without a hit: at the highest dose activity change, negative = displacement, actives largely listed as inhibitors; 350,000 tested, 0.074% active; further: potency means the concentration at half of the fitted maximal effect; on the % scale 0 is the no-effect control and ±100 the full control effect; nearly all actives have a fitted effect of over 20% in size
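10 uM apoferritin + 50% sat. 1-AMA, PBS; cpd 10 min RT; Ex380/Em535 endpoint; normalized to free probe vs complex; 4-param Hill fit; propofol titration as pos. ctrl.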
Integrin act MD: activates integrin-mediated alleviation for muscular dystrophy; alpha7betagal myoblasts, beta-gal FDG fluorescence, 48 h; Potency, µM (titrated, usually from 38.3 µM), for inactives: at the highest dose activation, most hits filed as activators; 350,000 tested, 0.064% active;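 further: potency means the concentration at half of the fitted maximal effect; 100% = response of the positive control SU9516; nearly all actives have a fitted effect of over 60% in size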
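Alpha7betagal+/- myoblasts (passage 13) were plated 16-24 hr, then exposed to compounds (1:260 dilution of DMSO stock) for 48 hours at 37C. After MPER lysis, β-galactosidase reporter activity was read as FDG fluorescence (ex 480/em 540) after 30 minutes.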
Active calls of the source: *; i = inactive; ? = inconclusive; · = no result shown; [ ] = another dose, or the depositor's remark. Unless noted, the call rests on the fitted dose curve; in most records, active means well fitted curve in the direction sought with a large enough effect; inconclusive means small, poorly fitted or top-dose-only effect, or another doubt; inactive means no such curve, though single readings can be large; an effect the other way counts as inactive or inconclusive.

SMILES	PKM2 activator	IL2 activator	BRCA1 expr act	Anesthetic bind	Integrin act MD
CCCc1nnc(NC(=O)c2cc3ccccc3oc2=O)s1	-12.6%	-0.3	-18.9%	5.8%	9.4%
COc1cccc2[nH]c(=O)c(-c3ccccc3)cc12	·	-4.1	3.16µM*	-5.6%	?
COc1ccc2c(c1OC)C(=O)OC2Nc1nc(-c2ccc([N+](=O)[O-])cc2)cs1 (stereo not given)	-1.7%	-0.7	12.6µM*	0.0%	-13.4%
COc1ccc2occ(C(=O)c3cccs3)c2c1	1.7%	0.7	48.9%	25.1µM*	-1.5%
Cc1cc(OCc2cc(C(=O)N(C)Cc3ccccn3)no2)cc(C)c1Cl	0.7%	-0.9	11.2µM*	?	9.6%
COc1ccc(NC(=O)c2ccc(Br)o2)cc1	-35.8%	1.1	?	-5.4%[110 µM]	-14.9%
CC1=C(C(=O)Nc2ccccc2)C(c2ccccc2Cl)n2ncc(C(=O)Nc3cccc(C)c3)c2N1 (stereo not given)	·	·	·	4.3%	·
C=CCn1cccc(C(=O)Nc2ccc(C)c(Cl)c2)c1=O	·	0.4	4.47µM*	-3.9%	0.0%
O=C1CC(c2ccc3c(c2)OCCO3)Oc2ccc([N+](=O)[O-])cc21 (stereo not given)	·	-1.0	2.6%	-9.8%	-4.6%
O=C(Cc1ccccc1)NCCC1=CCCCC1	-0.2%	-4.5	54.0%	-2.5%	9.2%
Nc1ccc(/C=C/c2ccnc3ccccc23)cc1	·	·	30.8%	·	·
COc1cc(Nc2nc(SCc3ccccc3Cl)nc3ccccc23)cc(OC)c1	·	·	·	348.2%	·
Cn1c(SCc2ccccc2[N+](=O)[O-])nnc1-c1cccnc1	-4.5%	-1.4	11.2µM*	-4.1%	-2.0%
O=C(Nc1ccc(N2CCCCC2)cc1)c1cccnc1Cl	1.8%	4.0	10µM*	?	19.3%
O=C(CSc1ncccc1C(=O)Oc1ccccc1Cl)Nc1ccccc1Cl	·	·	11.2µM*	-16.8%	·
COc1cc(C(=S)N2CCN(c3ccccc3Cl)CC2)cc(O)c1O	3.55µM*	1.4	-16.9%	?	-51.1%
Cc1ccc(C#CC2C=CC(Oc3ccc4c(c3)OCO4)C(CO)O2)c(C)c1 (stereo not given)	·	·	·	-7.1%[15.3 µM]	·
O=C(NCC1CCCO1)c1cc(-c2ccccc2F)no1 (stereo not given)	·	0.9	12.6µM*	-7.1%	-6.3%
CCN(CCC(=O)O)c1ccc(/C=C/c2ccnc3ccccc23)cc1	·	·	-19.8%	·	·
CCOC(=O)c1ccc(OS(=O)(=O)c2ccccc2)c(OC)c1	12.7%	-1.2	5.62µM*	-5.9%	-2.9%
Cc1ccc(S(=O)(=O)/N=C(/NC(=S)Nc2ccccc2)c2ccccc2)cc1	2.1%	0.1	?	-6.0%	1.0%
Clc1ccc(-c2ccc(CNCC3CCCO3)o2)cc1 (stereo not given)	-0.5%	-0.6	10µM*	-3.3%	?
CC(C)CO/N=C1/C[C@@H](O)[C@@H](O)[C@@H]2[C@@H]3C(=O)N(Cc4ccc5c(c4)OCO5)C(=O)[C@H]3CC[C@@H]12	·	·	·	-1.5%[15.3 µM]	·
Cc1ccnc(NC(=O)CCNC(=O)c2ccc(Cl)cc2)c1	5.8%	2.7	12.6µM*	-1.6%	-8.2%
C#CC(C)(C)NC(=O)c1ccc(-c2ccccc2F)cc1	?	-2.5	12.6µM*	3.3%	?
COC(c1ccccc1Br)C(C)/C=C/CCO (stereo not given)	·	·	·	-3.0%[15.3 µM]	·
COc1cc2nc(N3CCCN(C)CC3)nc(NC3CCOCC3)c2cc1OC	·	·	-29.3%	·	·
COc1ccc(C2/C=C\CN(CC(C)C)C(C)C(=O)N2Cc2ccc(F)cc2)cc1 (stereo not given)	·	·	·	3.9%	·
O=C(N/N=C/c1ccccc1C(F)(F)F)c1ccc2nc[nH]c2c1	0.9%[0.46 µM]	-2.2	7.08µM*	-10.3%	15.2%

Compound activity: PubChem BioAssay, National Center for Advancing Translational Sciences (NCATS)
